AmpC inh no detg: blocks E. coli AmpC beta-lactamase in detergent-free assay | AmpC nitrocefin hydrolysis, absorbance 480 nm, 0.0001% Triton | Potency, µM (top dose mostly 57.1 µM), without a hit: at the highest dose activity change, negative = inhibition, usual class: inhibitors | 330,000 compounds, 0.52% hits | AID 485341;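 also: potency is read from the fitted curve at half-maximal effect; plate controls were no compound for no effect and no enzyme for full effect; nearly all actives have a fitted effect of over 20% in size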
Target sequence (P00811 whole entry, looked up): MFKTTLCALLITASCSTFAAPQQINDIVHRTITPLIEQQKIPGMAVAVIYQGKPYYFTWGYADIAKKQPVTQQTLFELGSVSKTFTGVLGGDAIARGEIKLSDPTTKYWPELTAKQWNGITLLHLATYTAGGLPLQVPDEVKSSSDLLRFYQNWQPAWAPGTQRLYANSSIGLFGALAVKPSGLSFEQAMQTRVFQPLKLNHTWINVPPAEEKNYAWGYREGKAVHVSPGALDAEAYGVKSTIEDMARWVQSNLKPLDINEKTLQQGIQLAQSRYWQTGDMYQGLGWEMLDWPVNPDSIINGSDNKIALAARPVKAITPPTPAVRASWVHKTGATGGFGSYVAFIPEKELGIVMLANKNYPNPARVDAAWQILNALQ
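AmpC (5.3 nM in the dispensed reagent) in 20 mM phosphate pH 7.0 with 0.01% (detergent screen) or 0.0001% Triton X-100 was preincubated with compounds for 15 min at room temperature. Nitrocefin was then added from an 800 uM solution, and hydrolysis was followed at 480 nm.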
AMA1 RON2 block: inhibitors of Plasmodium falciparum AMA1-RON2 interaction; AlphaScreen AMA1-biotinylated RON2 peptide binding; Potency, µM (highest dose often 58.2 µM), for inactives: at the highest dose activity change, negative = inhibition, most hits filed as inhibitors; 360,000 compounds, 0.2% hits; AID 720542;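 also: potency is read from the fitted curve at half-maximal effect; 0% = vehicle wells and -100% = peptide control; nearly all actives have a fitted effect of over 45% in size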
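AMA1 (3D7) with his tag at 25 nM final met compounds first, then biotinylated RON2 peptide at 25 nM; detection used donor plus acceptor beads, 10 µg/mL apiece, read by AlphaScreen after 30 min at room temperature.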
SARS PLP yeast: inhibitors of SARS-CoV papain-like protease in yeast | S. cerevisiae expressing SARS-CoV PLpro, growth rescue | Potency, µM (top dose mostly 32.9 µM), for the others: at the highest dose activity, positive = growth rescue, actives largely listed as activators | 330,000 compounds, 0.19% hits | AID 485353; calls by dose curve; also: potency is read from the fitted curve at half-maximal effect; 0% is about no effect; nearly all actives have a fitted effect of over 55% in size
Shiga inhibitor: Shiga toxin inhibition; Vero cells, Shiga toxin protein synthesis inhibition reporter; inhibition, % at 38.7 µM; 290,000 compounds, 9.2% hits; AID 2315; in the data active = inhibition mostly above about 28%, no sharp cut-off; inactive = mostly below about 43%; also: 0% is about no effect
AmpC inh detg: inhibitors of E. coli AmpC beta-lactamase with detergent; Potency, µM (highest dose often 114 µM), for the others: top-dose activity change, negative = inhibition, actives largely listed as inhibitors; AmpC hydrolysis of nitrocefin, absorbance 480 nm, 0.01% Triton; 370,000 compounds, 0.041% hits; AID 485294; P00811;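 also: potency is read from the fitted curve at half-maximal effect; 0% = no-compound wells and -100% = no-enzyme wells; nearly all actives have a fitted effect of over 25% in size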
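20 mM phosphate pH 7.0 + 0.01% (detergent screen) or 0.0001% Triton X-100; 5.3 nM AmpC reagent; cpd preinc 15 min RT; nitrocefin (800 uM stock) to start; A480 q20 s × 4 min; Activity was normalised to no-enzyme and no-compound control wells.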
CHX counter: affects cycloheximide protein synthesis inhibition readout, counter-screen | cell reporter, cycloheximide protein synthesis inhibition counterscreen | 300,000 compounds, 12% hits | max response, %; in the data active = max response mostly above about 13%, no sharp cut-off; inactive = mostly below about 14%; also: read at 38.3 µM for the half of the compounds with a filed dose; 0% is about no effect
The depositor's hits bear a star; ? = inconclusive; . = not tested or not shown. This is one part of a sample in which hits are shown more often than they occur. Unless noted, calls follow the shape of the dose curve; as a rule, active = well fitted curve in the direction sought with a large enough effect; inconclusive = small, poorly fitted or top-dose-only effect, or another doubt; inactive = no such curve, though single readings can be large; an effect the other way counts as inactive or inconclusive.

SMILES	AmpC inh no detg	AMA1 RON2 block	SARS PLP yeast	Shiga inhibitor	AmpC inh detg	CHX counter
COc1ccc2nc(NC(=O)CCN3C(=O)c4ccccc4C3=O)sc2c1	-22.6%	36.8%	3.1%	14.4	?	10.6
CSc1nnc(NC(=O)c2ccco2)s1	-14.3%	-5.9%	-6.5%	.	-15.7%	16.2*
O=C(CSc1ccc(Br)cc1)NCC1CCCO1 (stereo not given)	-9.9%	-7.1%	-5.2%	47.1	1.5%	19.3
CN(C(=O)COC(=O)c1ccc(CN2CCCC2=O)cc1)c1ccccc1	12.5%	-0.2%	-3.7%	.	-1.5%	.
O=C(CSc1nc2ccccc2c(=O)n1Cc1ccco1)Nc1cccc(O)c1	-55.7%	-24.7%	0.7%	42.7	4.4%	19.0*
COc1ccc(-n2nc([N+](=O)[O-])c(=NCCC3=CCCCC3)n2O)cc1	2.0%	15.8µM*	-1.7%	46.0	5.0%	32.3*
O=C(COC(=O)CCc1ccccc1)NCc1ccc2c(c1)OCO2	-15.4%	-0.7%	-11.6%	.	.	.
CC1=NN(C(=O)c2ccc(Cn3cc(Br)c([N+](=O)[O-])n3)o2)C(O)(C(F)(F)F)C1 (stereo not given)	-17.0%	29.3%	-0.4%	-6.2	1.9%	-3.6
O=C(Cn1cc(SCc2ccc(C(F)(F)F)cc2)c2ccccc21)N1CCOCC1	.	.	.	.	11.2%	.
COc1cccc(NC(=O)Nc2ccccc2SC)c1	-31.3%	1.7%	-1.9%	84.0*	-6.5%	37.2*
Cc1ccc(C(=O)NCCc2ccncc2)cc1	-6.8%	1.6%	-2.1%	42.0*	-10.7%	27.4*
CCOC(=O)/C(=N\Nc1ncnc2ccccc12)c1ccc(C)cc1	43.6%	26.6%	-3.1%	23.0	-0.7%	18.0*
CC(Nc1ccc2c(c1)OCCO2)C(=O)N1CCc2ccccc21 (stereo not given)	?	-7.7%	1.8%	84.3*	-4.0%	21.2*
CC(C)(C)C1CCC(=NNC(=O)c2cc3c(s2)CCCC3)CC1 (stereo not given)	-34.3%	43.1%	-8.9%	-3.4	-11.4%	-2.1
O=[N+]([O-])c1nn(-c2ccc3c(c2)OCCO3)n(O)c1=NCc1ccccc1Cl	-14.7%	-16.7%	3.8%	90.4*	?	45.8*
COc1ccc(/C=C/C(=O)c2cc(Cl)ccc2O)c(OC)c1	-19.5%	?	-1.1%	49.5*	-5.5%	24.6*
CN(C)S(=O)(=O)c1ccc(C(=O)Nc2ccccn2)cc1	-9.9%	6.4%	-5.4%	56.6	?	22.0*
C/C(N)=C(/C#N)C(=O)CSc1n[nH]c(-c2ccccc2Br)n1	-33.9%	14.9%	8.5%	65.7*	1.9%	46.2*
COc1cccc(C(=O)/C=C/c2ccc(N3CCCCC3)c([N+](=O)[O-])c2)c1	-28.2%	5.01µM*	0.8%	60.5*	-3.8%	29.0*
CCCOc1cccc(C(=O)Nc2cccc3ncccc23)c1	-10.2%	-10.7%	-1.6%	-6.6	-0.7%	-0.7
COc1cc(CNCc2ccc(C)cc2)cc(OC)c1OC	-5.5%	-28.3%	-0.4%	11.7	-12.3%	-2.7
O=C(NCCCNC(=O)c1c(F)cccc1F)c1c(F)cccc1F	2.0%	14.3%	-2.8%	-11.7	-1.0%	-3.2
CCCN1CCC(=O)N(CCSc2ccc(Br)cc2)CC1	.	.	.	56.0*	.	35.2*
Cc1ccc(-c2nc(N)n(S(C)(=O)=O)n2)cc1	-16.2%	1.2%	0.4%	40.3	1.8%	30.1*
O=C(Cc1cccs1)N/N=C/C(Br)=C/c1ccccc1	-45.9%	5.2%	-2.8%	77.1*	2.3%	51.5*
SMILES	AmpC inh no detg	AMA1 RON2 block	SARS PLP yeast	Shiga inhibitor	AmpC inh detg	CHX counter
CCCc1nc(SCC(=O)N2CCC(C)CC2)c2c(=O)n(C)c(=O)n(C)c2n1	48.9%	-0.5%	0.8%	-13.6	1.0%	-4.4
COc1ccc(NC(=O)Nc2ccccc2SC)cc1OC	-15.5%	-6.5%	0.2%	47.9*	-8.5%	19.7*
CC(=O)c1ccc(OCC(=O)N(CCC2=CCCCC2)c2c(N)n(Cc3ccccc3)c(=O)[nH]c2=O)cc1	?	8.8%	6.3%	.	-18.0%	.
CCCC1C(C#N)=C(N)Oc2c1c(=O)oc1ccccc21 (stereo not given)	-27.6%	8.3%	10.6%	16.9	-1.2%	-1.5
COC(=O)c1ccc2c(CCO)c[nH]c2c1	-25.7%	16.5%	-1.7%	37.2*	3.3%	24.9*
CCCn1nnc(NC(=O)/C=C/c2ccco2)n1	-7.3%	-11.3%	-1.3%	16.6	6.3%	13.6
COc1cc(OC)c(OC)cc1C=Cc1ccc2ccccc2n1	.	-1.1%	.	.	.	.
CCCN1CCC(=O)N(C(CSc2ccc(C)cc2)CC(C)C)CC1 (stereo not given)	.	.	.	77.2*	.	42.2*
COc1cc(/C=C/C(=O)c2ccc(O)cc2O)ccc1O	.	.	.	67.8*	.	31.9*
Cc1cc(C)c(NC(=O)CNC(=O)COC(=O)Cc2ccccc2C)c(C)c1	82.7%	7.8%	0.0%	.	-12.9%	.
Cc1nc(-c2ccc(Cl)cc2)sc1C1(C)CC(c2ccc(OC(F)(F)F)cc2)=NO1 (stereo not given)	-16.4%	-3.5%	5.0%	7.9	6.9%	-0.5
CN(C)c1ccc(/C=N/Nc2nncc3ccccc23)cc1	37.9%	-7.1%	-8.9%	108.5*	-4.6%	28.4*
CCn1c(SCC(=O)NCc2ccco2)nnc1C1CCCC1	-5.2%	7.4%	-1.8%	6.6	5.8%	-0.9
N=c1n(CC(=O)c2cccc([N+](=O)[O-])c2)c2ccccc2n1Cc1ccccc1	-37.8%	4.4%	-4.2%	14.6	-14.8%	5.7
Cc1cc(-c2ccc(N3CCOCC3)cc2)nc2ccccc12	17.3%	20.7%	17.9%	27.6*	-10.0%	30.4*
COc1cc(C)ccc1OCc1cc(C(=O)NCCN2CCCC(O)C2)no1 (stereo not given)	0.1%	4.9%	2.8%	5.4	?	-1.9
CCCSc1nnc2n(-c3cccc(C)c3)c(=O)c3c4c(sc3n12)CCCC4	.	.	.	.	10.3%	.
N/C(=N\OC(=O)CCCCCN1C(=O)c2ccccc2C1=O)c1ccccc1	-11.9%	65.3%	0.7%	70.7*	1.2%	36.5*
Cc1ccc(OCC(=O)Oc2ccc(C)c(C)c2)cc1	-28.7%	26.6%	-7.9%	-8.7	0.4%	-3.2
Cc1ccc(C=Nc2ccc(N(C)C)cc2)o1	2.0%	?	-9.7%	109.0*	?	24.2*
CCC(=O)N1CCc2cc(Br)cc(S(=O)(=O)N(C)c3ccc(OC)cc3)c21	90.5%	4.8%	-14.9%	-11.8	4.6%	-0.3
N#C/C(=C(/O)CN1CCCCC1)c1nc(-c2ccc(Cl)cc2)cs1	-15.1%	-1.6%	5.5%	50.1*	1.0%	18.3*
Cc1ccccc1N=C1Nc2ccccc2CS1	-59.3%	-4.8%	3.3%	121.5*	-3.4%	29.0*
O=c1c2cc(-c3ccccc3)sc2ncn1/N=C/c1ccco1	-16.3%	-4.9%	-9.7%	83.2	-7.8%	36.8*
Cc1ccc(C)c(OCCSc2nnc(-c3cccnc3)n2N)c1	-7.2%	-1.8%	4.9%	-3.5	-2.9%	-2.2

Source: PubChem (National Center for Advancing Translational Sciences (NCATS))
